Records with an inconclusive call do not appear. A call without a number means that no potency is given here. Active and inactive are the calls of the source. Calls come from the whole dose curve; as a rule, active = well fitted cell-killing curve with a large enough effect; inconclusive = small, poorly fitted or top-dose-only effect; inactive = no such curve, though single readings can be large or run the other way.
Columns and labels:
[1] = qHTS of pediatric cancer cell lines to identify multiple opportunities for drug repurposing: Primary screen for Rh30 cells (AID 1347107); note: nearly all actives have a fitted effect of over 75% in size
Method in brief: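 Cells (500-1,000/well) rested 5 h, then received compounds for 48 h; metabolically active cells were measured by CellTiter-Glo luminescence. Final concentrations spanned up to 46 µM (MIPE, 11-point) or 0.59 nM-46 µM (NPC, 8-point) in primary screens, 11-point in follow-ups.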

[2] = qHTS of pediatric cancer cell lines to identify multiple opportunities for drug repurposing: Primary screen for Rh41 cells (AID 1347108); note: nearly all actives have a fitted effect of over 70% in size
Method in brief: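 Quantitative HTS format: each compound titrated (MIPE 11 points from 0.78 nM, NPC 8 points from 0.59 nM) onto cells plated 5 hours earlier. After 48 h at 37 degrees C, CellTiter-Glo luminescence was recorded.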
Potency is the fitted concentration of half-maximal effect.

Row | SMILES | Potency [1] | Potency [2]
1 | CC(=O)OCCN1C(=O)c2c(C)nc3ccc(S(=O)(=O)N4CCOCC4)cc3c2C1=O | inactive | inactive
2 | Cn1c2cc(S(C)=O)sc2c2cnn(Cc3cccc(N)c3)c(=O)c21 (stereo not drawn) | inactive | 
3 | Nc1ccc(C(=O)c2cc3c(ccc4ccccc43)[nH]2)cc1 | inactive | 4.69 µM (active)
4 | CC(C)c1noc(N2CCC(COc3ccc(-c4ccc(S(C)(=O)=O)cc4)nc3)CC2)n1 | inactive | 
5 | Cc1coc2c1C(=O)C(=O)c1c-2ccc2c1CCCC2(C)C | inactive | inactive
6 | COc1cc(C(C)C)c2c(c1)S(=O)(=O)N(COc1cc(=O)n3cccc(OCCN4CCCCC4)c3n1)C2=O | inactive | 
7 | CCCNC(=O)Nc1ccc(Oc2ncnc3cc(OC)c(OC)cc23)cc1Cl | inactive | inactive
8 | CC(C)c1ccc(Cn2ccc3c4c(N)nc(NC5CC5)nc4ccc32)cc1 | 18.7 µM (active) | 3.72 µM (active)
9 | COc1c(N2C[C@@H]3CCCN[C@H]3C2)c(F)cc2c(=O)c(C(=O)O)cn(C3CC3)c12 | inactive | inactive
10 | Clc1cccc(-c2nnnn2Cc2cccnc2)c1Cl | inactive | inactive
11 | O=C(CCCCCCC(=O)Nc1ccc([C@H]2O[C@@H](CSc3nc(-c4ccccc4)c(-c4ccccc4)o3)C[C@@H](c3ccc(CO)cc3)O2)cc1)NO | 14.8 µM (active) | 9.35 µM (active)
12 | CN(C)c1nc(Cc2ccc(NC(=O)c3ccc4ccccc4c3)cc2)nc(Cl)c1CC(=O)O | inactive | inactive
13 | C=CC(=O)Nc1cc2c(Nc3ccc(F)c(Cl)c3)ncnc2cc1OCCCN1CCOCC1 | 18.7 µM (active) | 18.7 µM (active)

From PubChem BioAssay (NCATS)
